Only some compounds are listed: those with a hit (about 8.1% of all), similar ones and a draw of the others.
KB-V1 MDR tox: qHTS assay for MDR1-selective chemotherapeutics: Primary screen using the drug-selected MDR subline cells KB-V1. KB-V1 MDR cells viability, CellTiter-Glo, 72 h. Potency, µM (series often up to 46.1 µM), most hits filed as cytotoxic. hit rate 3.4% among 400,000. AID 1347076, 2019; also: % is scaled to controls: 0 for no effect and ±100 for the full control effect; nearly all actives have a fitted effect of over 60% in size
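KB-V1 cells (P-gp-expressing MDR subline of KB-3-1) in phenol-red-free DMEM with 10% FBS were exposed to library compounds over a concentration series for 72 h at 37 degrees C. Viability read by CellTiter-Glo luminescence; concentration-effect curves fitted after normalization.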
KB-3-1 tox: qHTS assay for MDR1-selective chemotherapeutics: Primary screen using the parental adenocarcinoma cell KB-3-1 | KB-3-1 viability, CellTiter-Glo ATP luminescence, 72 h | Potency, µM (highest dose often 46.1 µM), actives largely listed as cytotoxic | hit rate 1.4% among 400,000 | AID 1347075, 2019; also: % is scaled to controls: 0 for no effect and ±100 for the full control effect; nearly all actives have a fitted effect of over 60% in size
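Cells are dispensed, compounds pinned in, plates held at 37 °C for 72 h, then CellTiter-Glo is added and luminescence read after 10 minutes. Cell line: parental KB-3-1 in phenol-red-free DMEM, 10% FBS.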
MCF10A rereplic: A quantitative high throughput screen for small molecules that induce DNA re-replication in MCF 10a normal breast cells | MCF 10A DNA re-replication, Hoechst nuclear intensity, 48 h | Potency, µM (series often up to 46.1 µM), for the others: top-dose activity, positive = re-replication, usual class: activators | hit rate 2.9% among 350,000; also: % of control where 0% means no effect; nearly all actives have a fitted effect of over 50% in size
ELG1 repair inh: qHTS screen for small molecules that inhibit ELG1-dependent DNA repair in human embryonic kidney (HEK293T) cells expressing luciferase-tagged ELG1 | HEK293T ELG1-luciferase reporter, luminescence, 16 h; DNA damage induced by 5-fluorouridine | Potency, µM (doses to about 46.1 µM), without a hit: at the highest dose activity change, negative = inhibition, actives largely listed as inhibitors | hit rate 2.3% among 330,000 | AID 504467, 2011; also: % is scaled to controls: 0 for no effect and ±100 for the full control effect; nearly all actives have a fitted effect of over 55% in size
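DMSO vehicle served as the neutral condition. Each well held 2,000 cells given 5-fluorouridine plus compound; after 16 hr at 37 °C/5% CO2, ONE-Glo was added and luciferase measured 30 min later.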
SW480 rereplic: A quantitative high throughput screen for small molecules that induce DNA re-replication in SW480 colon adenocarcinoma cells. Potency, µM (doses to about 46.1 µM), inactives show at the top dose re-replication activation, actives largely listed as activators. SW480 DNA re-replication, Hoechst DNA content imaging, 48 h. hit rate 1.8% among 340,000. AID 624297, 2012; also: % of control where 0% means no effect; nearly all actives have a fitted effect of over 55% in size
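Treated cells incubate 48 hr (37 C, 5% CO2), are stained 40 min with Hoechst, and nuclear fluorescence is enumerated; a rise in nuclei with high DNA signal marks re-replication.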
* = called active by the depositor; i = inactive; ? = inconclusive; . = not tested or not shown. Calls follow the shape of the dose curve; as a rule, active = well fitted curve in the direction sought with a large enough effect; inconclusive = small, poorly fitted or top-dose-only effect, or another doubt; inactive = no such curve, though single readings can be large; an effect the other way counts as inactive or inconclusive. Potency is read from the fitted curve at half-maximal effect.

SMILES	KB-V1 MDR tox	KB-3-1 tox	MCF10A rereplic	ELG1 repair inh	SW480 rereplic
O=C(COC(=O)c1ccccc1)Nc1ccc2[nH]c(=O)[nH]c2c1	?	i	?	18.0%	-113.6%
COc1ccc([C@@H]2C[C@@H](c3ccccc3)Oc3cc(OC)cc(OC)c32)cc1	i	i	14.4%	0.9%	-2.1%
CCN1CCN(C(=O)C2CCN(Cc3cc(Cl)ccc3O)CC2)CC1	i	i	11.6µM*	11.8%	-11.8%
CNC(=O)Nc1cc(NC(=O)NC)cc(C(F)(F)F)c1	i	i	2.2%	-0.6%	-8.4%
CCc1nc2ccc(C(=O)N(CC)CCN(C)C)cn2c1N(CC)C(=O)NCCc1ccccc1	i	i	.	.	.
COc1ccc(CNCC(O)COc2cccc3c2OC(C)(C)C3)cc1 (stereo not given)	?	?	?	9.2µM*	?
COc1ccc(N2CCN(CCCNC(=O)C3CCC(CNc4nc(=S)[nH]c5ccccc45)CC3)CC2)cc1 (stereo not given)	?	i	?	?	9.0%
COc1ccc(C(=O)CSc2nnc(-c3cccnc3)n2Cc2ccco2)cc1	i	i	-1.6%	0.0%	-3.4%
CCOc1ccc(OCC)c(NC(=O)C(NS(=O)(=O)c2ccc(Br)s2)c2ccccc2)c1 (stereo not given)	i	i	.	.	.
COC(=O)[C@@]1(Sc2ccc(C)cc2)CC(=O)N[C@@H]1c1ccc(C(F)(F)F)cc1	?	i	.	.	.
Cc1ccc(NC(=O)c2ccco2)cc1C	i	i	-23.7%	?	-31.9%
CCC(C)n1ncn(-c2ccc(N3CCN(c4ccc(O)cc4)CC3)cc2)c1=O (stereo not given)	i	1.46µM*	?	-13.9%	-7.9%
CCOC(=O)c1cc2c(OC)ccc(OC)c2n1CC(=O)c1ccccc1	i	i	23.1µM*	2.7%	?
N#C/C(=C/c1ccc(Sc2nc3ccccc3[nH]2)o1)c1cccc(Br)c1	18.4µM*	?	?	?	29.6%
Cc1ccc(C(=O)Nc2nc(COc3ccccc3)cs2)s1	?	i	20.6µM*	.	?
CCOc1cc(-c2nc3ccccc3s2)ccc1O	?	i	?	?	1.84µM*
Cc1ccccc1Nc1nc(N)nc(CCl)n1	i	?	?	?	?
COc1cccc(Nc2nc(N)nc(-c3oc4ccccc4c3C)n2)c1	4.61µM*	?	7.31µM*	0.2%	13µM*
COc1cccc(N2CCN(c3ncnc4c3cnn4-c3ccc(C)cc3C)CC2)c1	?	10.3µM*	6.51µM*	3.26µM*	5.4%
CCCCn1c(N)c(N(CC(C)C)C(=O)c2cc3c(s2)CCCCC3)c(=O)[nH]c1=O	i	i	-2.2%	24.3%	7.31µM*
Cc1nn(CCCC(=O)NCc2ccc(Cl)cc2)c(C)c1[N+](=O)[O-]	23.1µM*	i	-4.8%	-6.5%	-204.6%
O=S(=O)(c1ccccc1)N1CCN(S(=O)(=O)c2ccccc2)c2ccccc21	20.6µM*	i	-6.1%	.	15.9%
O=C(C[n+]1ccc(Cl)c2ccc(Cl)cc21)c1ccc(F)cc1	i	?	.	.	.
O=C(NC1CCCCCC1)c1ccc(S(=O)(=O)NCc2ccco2)cc1	20.6µM*	i	4.6%	-8.8%	-2.9%
Cc1cc2c(cc1S(=O)(=O)Nc1cccc(Cl)c1C)n(C)c(=O)c(=O)n2C	?	i	.	.	.
SMILES	KB-V1 MDR tox	KB-3-1 tox	MCF10A rereplic	ELG1 repair inh	SW480 rereplic
COC(=O)c1ccc(NC(=O)CC(=O)Nc2ccc(C(=O)OC)cc2)cc1	i	i	14.6µM*	14.4%	-2.1%
O=C(Nc1cc(-c2nc3ccccc3o2)ccc1Cl)c1sc2c([N+](=O)[O-])cccc2c1Cl	i	i	.	.	.
O=C(CSc1nnc(CNc2ccccc2)o1)N1CCCc2ccccc21	13µM*	i	-5.0%	-8.6%	-2.5%
Cc1ccc(Cn2c(=O)n(CCc3ccccc3)c(=O)c3sc4ccccc4c32)cc1	i	i	.	.	.
COc1ccc(C(=O)c2oc3nc(C)cc(C)c3c2N)cc1	?	i	14.6%	?	16.3%
CCCCCCN1C[C@H](O)[C@@H](n2cc(-c3ccc(F)cc3)nn2)C[C@@H]1c1ccc(Cl)cc1	?	18.4µM*	.	.	.
COc1ccc(S(=O)(=O)C(C#N)c2nc3ccccc3nc2N2CCCC(C)C2)cc1 (stereo not given)	i	i	11.6µM*	?	2.4%
O=C(Cc1cccc2ccccc12)Nc1ccc(OC(F)F)c(Cl)c1	20.6µM*	?	8.8%	?	0.3%
CCN(c1cccc(C(F)(F)F)c1)S(=O)(=O)c1ccc2c(c1)CCN2C(=O)C1CC1	?	11.2µM*	27.3%	?	-0.6%
CCOc1cc(N2CCOCC2)c(OCC)cc1NS(=O)(=O)c1ccc2c(c1)CC(=O)N2	i	i	.	.	.
O=C1CCC[C@@H]2C[C@@]3(C[C@@H]4CCN1[C@H]24)Nc1ccccc1NC3=NC1CCCCC1	i	i	.	.	.
Cc1nc2c(-c3ccc(Cl)cc3)cnn2c2c1CCC2	i	i	20.6µM*	?	1.8%
CCN1CCOC(=O)C1CC(=O)Nc1cc(C)cc(C)c1 (stereo not given)	?	i	.	.	.
CCOc1ccc(NS(=O)(=O)c2ccc(NC(=S)NC(=O)CC(C)C)cc2)cc1	?	i	?	?	?

Assay outcomes from PubChem.
